Measured values reported in paper PMC7862700, “An all-to-all approach to the identification of sequence-specific readers for epigenetic DNA modifications on cytosine”.

Columns and labels:
Test in all cases: DAPPL (digital affinity profiling via proximity ligation, sequencing); 10 mM Tris-HCl pH 7.5, 50 mM NaCl, 1 mM DTT, 4% glycerol, room temperature, 30 min; GST-TFs on glutathione beads, 16-mer random dsDNA library, 0.1% formaldehyde crosslink after washing; high values mean tight binding
[1] = target: T1, FLI1 (Homo sapiens, UniProt Q01543 1-452); conditions: protein: recombinant; tags: N-terminal GST; dsDNA, one strand shown
T1 sequence: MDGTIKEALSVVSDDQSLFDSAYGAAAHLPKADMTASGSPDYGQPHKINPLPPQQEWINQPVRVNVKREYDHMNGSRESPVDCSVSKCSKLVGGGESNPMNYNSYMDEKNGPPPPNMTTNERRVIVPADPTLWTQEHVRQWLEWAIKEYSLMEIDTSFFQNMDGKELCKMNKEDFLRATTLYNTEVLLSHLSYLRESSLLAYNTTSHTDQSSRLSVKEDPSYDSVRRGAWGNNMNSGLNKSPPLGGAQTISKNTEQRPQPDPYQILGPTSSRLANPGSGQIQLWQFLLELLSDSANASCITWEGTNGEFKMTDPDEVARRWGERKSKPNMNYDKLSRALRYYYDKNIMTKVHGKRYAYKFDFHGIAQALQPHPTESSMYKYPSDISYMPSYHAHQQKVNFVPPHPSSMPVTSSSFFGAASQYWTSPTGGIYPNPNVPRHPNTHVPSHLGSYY
Summary of the method: (§1)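 Beads coated with glutathione captured GST-fused human transcription factors that had been expressed in yeast, and the factors were then given DNA barcodes and pooled with a tag-only sample. The pools were incubated with 200 nmole of a random double-stranded 16-mer DNA library in Tris/NaCl/DTT/glycerol buffer for 30 min at room temperature, washed, crosslinked with 0.1% formaldehyde and proximity-ligated with BsaI/T4 ligase at 37 °C for 1 h. PCR amplification and Illumina NextSeq500 sequencing came last. Binding signal is each hexamer's read frequency for a factor divided by its frequency for the tag-only sample.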

[2] = target: T2, ELK1 (Homo sapiens, UniProt P19419 1-428); conditions: protein: recombinant; tags: N-terminal GST; dsDNA, one strand shown
T2 sequence: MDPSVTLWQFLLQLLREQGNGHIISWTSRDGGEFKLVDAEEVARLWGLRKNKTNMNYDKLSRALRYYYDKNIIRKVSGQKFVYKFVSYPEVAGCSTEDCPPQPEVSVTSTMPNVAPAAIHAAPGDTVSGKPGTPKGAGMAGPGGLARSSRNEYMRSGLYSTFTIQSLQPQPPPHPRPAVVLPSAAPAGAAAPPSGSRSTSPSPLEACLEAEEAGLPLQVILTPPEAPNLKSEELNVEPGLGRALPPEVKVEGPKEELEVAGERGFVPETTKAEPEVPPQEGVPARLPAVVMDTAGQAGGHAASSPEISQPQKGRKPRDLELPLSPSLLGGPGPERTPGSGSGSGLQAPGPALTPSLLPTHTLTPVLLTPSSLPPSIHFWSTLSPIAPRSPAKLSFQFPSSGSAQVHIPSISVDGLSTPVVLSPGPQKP
Summary of the method: as §1

[3] = target: T3, GABPA (Homo sapiens, UniProt Q06546 1-454); conditions: protein: recombinant; tags: N-terminal GST; dsDNA, one strand shown
T3 sequence: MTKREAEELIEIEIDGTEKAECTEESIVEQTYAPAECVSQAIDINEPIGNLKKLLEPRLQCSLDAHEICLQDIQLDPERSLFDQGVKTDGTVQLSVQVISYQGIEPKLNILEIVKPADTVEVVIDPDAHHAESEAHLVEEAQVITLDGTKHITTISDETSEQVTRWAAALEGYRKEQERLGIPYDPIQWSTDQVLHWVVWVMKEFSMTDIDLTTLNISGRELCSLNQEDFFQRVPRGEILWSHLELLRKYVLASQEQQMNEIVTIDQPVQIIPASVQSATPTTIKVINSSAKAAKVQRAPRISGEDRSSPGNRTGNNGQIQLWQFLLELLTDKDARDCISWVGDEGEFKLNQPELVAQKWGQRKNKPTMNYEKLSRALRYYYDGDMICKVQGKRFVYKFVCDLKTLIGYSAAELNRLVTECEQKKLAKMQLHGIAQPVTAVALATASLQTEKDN
Summary of the method: as §1

[4] = target: T4, ERG (Homo sapiens, UniProt P11308 1-479); conditions: protein: recombinant; tags: N-terminal GST; dsDNA, one strand shown
T4 sequence: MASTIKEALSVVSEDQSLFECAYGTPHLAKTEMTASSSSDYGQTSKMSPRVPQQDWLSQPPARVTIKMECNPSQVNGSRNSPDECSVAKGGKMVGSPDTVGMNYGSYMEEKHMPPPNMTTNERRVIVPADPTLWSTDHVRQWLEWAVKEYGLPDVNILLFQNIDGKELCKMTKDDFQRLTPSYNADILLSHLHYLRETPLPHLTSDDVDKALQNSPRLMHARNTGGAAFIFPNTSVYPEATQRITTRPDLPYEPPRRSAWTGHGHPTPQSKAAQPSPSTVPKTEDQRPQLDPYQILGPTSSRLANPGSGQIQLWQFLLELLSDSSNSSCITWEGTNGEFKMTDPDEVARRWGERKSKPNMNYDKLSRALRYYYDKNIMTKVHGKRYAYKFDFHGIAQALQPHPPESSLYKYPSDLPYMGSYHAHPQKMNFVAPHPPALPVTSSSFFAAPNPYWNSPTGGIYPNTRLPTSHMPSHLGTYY
Summary of the method: as §1

[5] = target: ELF1 (Homo sapiens, UniProt P32519 1-619); conditions: protein: recombinant; tags: N-terminal GST; dsDNA, one strand shown
Summary of the method: as §1

[6] = target: T5, EHF (Homo sapiens, UniProt Q9NZC4 1-300); conditions: protein: recombinant; tags: N-terminal GST; dsDNA, one strand shown
T5 sequence: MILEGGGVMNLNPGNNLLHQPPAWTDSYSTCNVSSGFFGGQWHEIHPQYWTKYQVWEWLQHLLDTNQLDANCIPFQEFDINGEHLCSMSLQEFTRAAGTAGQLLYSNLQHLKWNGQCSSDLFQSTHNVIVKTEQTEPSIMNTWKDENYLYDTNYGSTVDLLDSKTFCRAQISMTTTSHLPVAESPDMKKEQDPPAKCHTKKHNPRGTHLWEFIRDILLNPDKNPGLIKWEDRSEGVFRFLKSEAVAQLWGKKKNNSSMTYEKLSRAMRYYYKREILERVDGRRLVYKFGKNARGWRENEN
Summary of the method: as §1

[7] = target: SPI1 (Homo sapiens, UniProt P17947 1-270); conditions: protein: recombinant; tags: N-terminal GST; dsDNA, one strand shown
Summary of the method: as §1

[8] = target: SPIB (Homo sapiens, UniProt Q01892 1-262); conditions: protein: recombinant; tags: N-terminal GST; dsDNA, one strand shown
Summary of the method: as §1

[9] = target: T6, ELK3 (Homo sapiens, UniProt P41970 1-407); conditions: protein: recombinant; tags: N-terminal GST; dsDNA, one strand shown
T6 sequence: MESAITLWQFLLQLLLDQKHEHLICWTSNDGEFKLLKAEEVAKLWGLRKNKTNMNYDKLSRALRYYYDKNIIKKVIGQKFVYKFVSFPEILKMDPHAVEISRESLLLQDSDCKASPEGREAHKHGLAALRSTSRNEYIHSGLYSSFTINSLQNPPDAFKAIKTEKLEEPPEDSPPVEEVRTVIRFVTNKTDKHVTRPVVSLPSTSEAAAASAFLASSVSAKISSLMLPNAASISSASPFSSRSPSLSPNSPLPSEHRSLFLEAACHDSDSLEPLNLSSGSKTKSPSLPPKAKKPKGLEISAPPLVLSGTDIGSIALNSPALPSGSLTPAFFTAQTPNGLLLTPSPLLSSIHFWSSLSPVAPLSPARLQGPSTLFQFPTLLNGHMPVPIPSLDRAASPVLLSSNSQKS
Summary of the method: as §1

[10] = target: T7, FEV (Homo sapiens, UniProt Q99581 1-238); conditions: protein: recombinant; tags: N-terminal GST; dsDNA, one strand shown
T7 sequence: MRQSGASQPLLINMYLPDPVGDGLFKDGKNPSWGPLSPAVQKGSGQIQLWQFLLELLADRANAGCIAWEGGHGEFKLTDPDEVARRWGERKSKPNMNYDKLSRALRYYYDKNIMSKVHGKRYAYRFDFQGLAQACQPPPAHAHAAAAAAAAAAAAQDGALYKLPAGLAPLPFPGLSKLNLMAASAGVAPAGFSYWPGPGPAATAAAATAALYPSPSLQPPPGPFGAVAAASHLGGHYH
Summary of the method: as §1

[11] = target: ETV5 (Homo sapiens, UniProt P41161 1-510); conditions: protein: recombinant; tags: N-terminal GST; dsDNA, one strand shown
Summary of the method: as §1

[12] = target: HSF1 (Homo sapiens, UniProt Q00613 1-529); conditions: protein: recombinant; tags: N-terminal GST; chain copies: 3; dsDNA, one strand shown
Summary of the method: as §1

[13] = target: ELF4 (Homo sapiens, UniProt Q99607 1-663); conditions: protein: recombinant; tags: N-terminal GST; dsDNA, one strand shown
Summary of the method: as §1

[14] = target: T8, ELK4 (Homo sapiens, UniProt P28324-2 1-405); conditions: protein: recombinant; tags: N-terminal GST; dsDNA, one strand shown
T8 sequence: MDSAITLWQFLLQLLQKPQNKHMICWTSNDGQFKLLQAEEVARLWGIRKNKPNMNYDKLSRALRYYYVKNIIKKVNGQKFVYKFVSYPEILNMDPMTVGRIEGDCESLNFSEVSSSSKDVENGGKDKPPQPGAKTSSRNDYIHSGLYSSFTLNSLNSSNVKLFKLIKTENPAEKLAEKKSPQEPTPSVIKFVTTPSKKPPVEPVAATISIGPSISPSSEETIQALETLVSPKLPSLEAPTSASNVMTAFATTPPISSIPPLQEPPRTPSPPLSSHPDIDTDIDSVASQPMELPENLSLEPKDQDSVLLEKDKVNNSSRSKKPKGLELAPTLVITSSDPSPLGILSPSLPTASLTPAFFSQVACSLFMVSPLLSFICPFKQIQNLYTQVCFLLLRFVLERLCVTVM
Summary of the method: as §1

[15] = target: T9, ETV2 (Homo sapiens, UniProt O00321 1-342); conditions: protein: recombinant; tags: N-terminal GST; dsDNA, one strand shown
T9 sequence: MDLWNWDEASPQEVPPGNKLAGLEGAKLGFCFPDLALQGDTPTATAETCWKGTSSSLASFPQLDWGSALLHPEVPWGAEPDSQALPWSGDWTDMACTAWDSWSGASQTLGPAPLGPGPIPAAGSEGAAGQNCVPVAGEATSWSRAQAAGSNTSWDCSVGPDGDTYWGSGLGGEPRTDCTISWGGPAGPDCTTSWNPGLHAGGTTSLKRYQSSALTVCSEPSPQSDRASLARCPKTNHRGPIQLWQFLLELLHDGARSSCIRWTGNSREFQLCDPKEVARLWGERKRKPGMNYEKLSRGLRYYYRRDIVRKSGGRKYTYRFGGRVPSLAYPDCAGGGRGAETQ
Summary of the method: as §1

[16] = target: T10, ELF3 (Homo sapiens, UniProt P78545 1-371); conditions: protein: recombinant; tags: N-terminal GST; dsDNA, one strand shown
T10 sequence: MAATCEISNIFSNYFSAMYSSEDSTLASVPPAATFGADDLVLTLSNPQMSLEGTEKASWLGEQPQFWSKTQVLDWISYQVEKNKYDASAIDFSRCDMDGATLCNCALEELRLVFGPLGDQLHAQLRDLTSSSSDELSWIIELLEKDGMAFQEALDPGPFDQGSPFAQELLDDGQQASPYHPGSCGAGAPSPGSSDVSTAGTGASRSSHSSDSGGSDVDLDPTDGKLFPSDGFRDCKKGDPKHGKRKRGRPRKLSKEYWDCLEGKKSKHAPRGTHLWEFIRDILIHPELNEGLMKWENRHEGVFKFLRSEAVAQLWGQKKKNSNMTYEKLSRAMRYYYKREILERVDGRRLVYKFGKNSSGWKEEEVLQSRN
Summary of the method: as §1

[17] = target: CRX (Homo sapiens, UniProt O43186 1-299); conditions: protein: recombinant; tags: N-terminal GST; dsDNA, one strand shown
Summary of the method: as §1

[18] = target: ETV1 (Homo sapiens, UniProt P50549 1-477); conditions: protein: recombinant; tags: N-terminal GST; dsDNA, one strand shown
Summary of the method: as §1

Chain of ELF4 (Q99607 whole entry): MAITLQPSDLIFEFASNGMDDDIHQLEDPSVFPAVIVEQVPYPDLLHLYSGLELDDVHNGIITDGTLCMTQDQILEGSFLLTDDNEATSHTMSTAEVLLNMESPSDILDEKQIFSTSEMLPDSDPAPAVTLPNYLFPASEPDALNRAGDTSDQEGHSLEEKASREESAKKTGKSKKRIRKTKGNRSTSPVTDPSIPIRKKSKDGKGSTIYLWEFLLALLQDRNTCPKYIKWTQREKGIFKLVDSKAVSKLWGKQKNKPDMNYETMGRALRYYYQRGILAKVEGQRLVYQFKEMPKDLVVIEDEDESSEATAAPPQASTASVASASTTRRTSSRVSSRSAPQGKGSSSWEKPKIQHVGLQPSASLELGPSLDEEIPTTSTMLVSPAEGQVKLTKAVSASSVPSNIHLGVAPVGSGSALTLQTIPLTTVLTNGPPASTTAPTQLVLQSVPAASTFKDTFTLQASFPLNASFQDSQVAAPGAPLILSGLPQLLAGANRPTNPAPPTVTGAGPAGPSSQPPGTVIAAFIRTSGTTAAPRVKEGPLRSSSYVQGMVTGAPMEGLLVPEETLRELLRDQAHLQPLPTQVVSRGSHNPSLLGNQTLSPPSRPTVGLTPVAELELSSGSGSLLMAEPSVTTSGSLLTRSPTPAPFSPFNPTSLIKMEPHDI
Chain of CRX (O43186 whole entry): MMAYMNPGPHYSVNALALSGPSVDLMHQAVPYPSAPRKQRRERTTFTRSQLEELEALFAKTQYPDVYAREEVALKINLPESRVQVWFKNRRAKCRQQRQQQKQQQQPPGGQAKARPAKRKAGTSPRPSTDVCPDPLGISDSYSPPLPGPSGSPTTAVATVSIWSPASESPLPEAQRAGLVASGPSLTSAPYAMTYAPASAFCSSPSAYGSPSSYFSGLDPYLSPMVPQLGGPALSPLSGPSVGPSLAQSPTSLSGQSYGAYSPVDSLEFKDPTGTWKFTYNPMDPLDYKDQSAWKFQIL
Chain of HSF1 (Q00613 whole entry): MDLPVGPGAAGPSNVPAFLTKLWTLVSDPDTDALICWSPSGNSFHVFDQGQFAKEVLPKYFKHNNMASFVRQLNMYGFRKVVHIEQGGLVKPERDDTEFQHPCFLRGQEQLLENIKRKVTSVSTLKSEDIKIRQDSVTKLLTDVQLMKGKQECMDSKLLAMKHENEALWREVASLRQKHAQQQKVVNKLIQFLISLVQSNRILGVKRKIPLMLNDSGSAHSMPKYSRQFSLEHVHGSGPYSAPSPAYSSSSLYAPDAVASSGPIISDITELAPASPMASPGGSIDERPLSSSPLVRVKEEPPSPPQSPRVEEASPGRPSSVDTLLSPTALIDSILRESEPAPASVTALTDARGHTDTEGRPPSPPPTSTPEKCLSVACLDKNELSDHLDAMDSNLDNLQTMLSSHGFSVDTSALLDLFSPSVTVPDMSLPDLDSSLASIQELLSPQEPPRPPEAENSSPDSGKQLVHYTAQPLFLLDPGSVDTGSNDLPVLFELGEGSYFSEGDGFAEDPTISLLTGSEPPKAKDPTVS
Chain of ELF1 (P32519 whole entry): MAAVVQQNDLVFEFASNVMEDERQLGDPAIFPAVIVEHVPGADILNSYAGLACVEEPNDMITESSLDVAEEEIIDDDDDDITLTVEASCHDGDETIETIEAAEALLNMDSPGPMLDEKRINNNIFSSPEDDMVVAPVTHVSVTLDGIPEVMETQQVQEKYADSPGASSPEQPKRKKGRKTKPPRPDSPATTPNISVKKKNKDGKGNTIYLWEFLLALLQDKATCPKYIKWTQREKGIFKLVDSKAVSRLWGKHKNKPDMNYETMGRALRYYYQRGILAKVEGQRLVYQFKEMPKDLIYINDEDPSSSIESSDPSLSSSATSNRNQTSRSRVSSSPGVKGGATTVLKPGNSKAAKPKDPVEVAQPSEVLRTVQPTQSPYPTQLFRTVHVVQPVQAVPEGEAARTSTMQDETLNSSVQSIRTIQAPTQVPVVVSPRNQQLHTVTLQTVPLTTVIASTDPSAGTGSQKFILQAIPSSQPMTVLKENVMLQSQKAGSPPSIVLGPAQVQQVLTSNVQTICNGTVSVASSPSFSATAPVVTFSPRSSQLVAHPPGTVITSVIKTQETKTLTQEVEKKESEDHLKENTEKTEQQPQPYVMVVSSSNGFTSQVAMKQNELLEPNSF
Chain of ETV5 (P41161 whole entry): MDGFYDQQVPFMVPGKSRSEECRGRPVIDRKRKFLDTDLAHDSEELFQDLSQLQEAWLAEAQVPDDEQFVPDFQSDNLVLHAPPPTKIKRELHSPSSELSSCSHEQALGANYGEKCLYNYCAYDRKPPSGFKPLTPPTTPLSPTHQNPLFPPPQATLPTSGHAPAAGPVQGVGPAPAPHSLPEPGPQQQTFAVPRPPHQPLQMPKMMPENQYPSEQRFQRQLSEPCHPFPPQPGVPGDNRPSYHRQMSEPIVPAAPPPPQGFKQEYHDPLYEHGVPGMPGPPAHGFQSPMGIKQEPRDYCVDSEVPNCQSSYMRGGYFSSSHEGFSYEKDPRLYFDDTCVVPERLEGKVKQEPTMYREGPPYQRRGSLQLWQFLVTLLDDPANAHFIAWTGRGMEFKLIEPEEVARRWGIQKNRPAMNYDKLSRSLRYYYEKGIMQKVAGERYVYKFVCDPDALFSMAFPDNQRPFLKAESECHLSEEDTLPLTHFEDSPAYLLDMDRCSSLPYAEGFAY
Chain of SPIB (Q01892 whole entry): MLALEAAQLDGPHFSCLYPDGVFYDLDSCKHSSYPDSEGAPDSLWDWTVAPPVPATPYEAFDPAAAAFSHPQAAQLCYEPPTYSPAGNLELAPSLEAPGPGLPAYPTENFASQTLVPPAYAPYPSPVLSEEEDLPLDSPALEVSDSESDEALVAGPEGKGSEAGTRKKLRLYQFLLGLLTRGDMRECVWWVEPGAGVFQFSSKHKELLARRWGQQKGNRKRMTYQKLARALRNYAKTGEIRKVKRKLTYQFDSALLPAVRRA
Chain of ETV1 (P50549 whole entry): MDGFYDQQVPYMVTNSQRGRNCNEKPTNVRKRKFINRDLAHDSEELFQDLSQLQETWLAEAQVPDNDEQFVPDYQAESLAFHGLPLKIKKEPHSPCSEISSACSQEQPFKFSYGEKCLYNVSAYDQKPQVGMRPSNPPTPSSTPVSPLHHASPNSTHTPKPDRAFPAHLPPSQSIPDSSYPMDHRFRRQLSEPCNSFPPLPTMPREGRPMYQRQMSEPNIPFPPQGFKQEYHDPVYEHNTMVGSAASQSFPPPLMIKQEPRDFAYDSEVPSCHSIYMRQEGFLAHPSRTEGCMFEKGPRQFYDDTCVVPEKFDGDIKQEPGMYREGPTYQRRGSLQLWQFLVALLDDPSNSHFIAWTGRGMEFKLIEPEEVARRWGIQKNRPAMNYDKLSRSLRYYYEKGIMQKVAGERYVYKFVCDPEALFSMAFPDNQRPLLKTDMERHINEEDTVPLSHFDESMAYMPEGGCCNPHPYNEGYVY

Sequence	binding signal [1]	binding signal [2]	binding signal [3]	binding signal [4]	binding signal [5]	binding signal [6]	binding signal [7]	binding signal [8]	binding signal [9]	binding signal [10]	binding signal [11]	binding signal [12]	binding signal [13]	binding signal [14]	binding signal [15]	binding signal [16]	binding signal [17]	binding signal [18]
CTAGTA	1.08 fold enrichment (6-mer frequency, TF over GST control)	1.03 fold enrichment (6-mer frequency, TF over GST control)	1.08 fold enrichment (6-mer frequency, TF over GST control)	1.06 fold enrichment (6-mer frequency, TF over GST control)	1.15 fold enrichment (6-mer frequency, TF over GST control)	1.08 fold enrichment (6-mer frequency, TF over GST control)	1.13 fold enrichment (6-mer frequency, TF over GST control)	1.1 fold enrichment (6-mer frequency, TF over GST control)	1.17 fold enrichment (6-mer frequency, TF over GST control)	1.04 fold enrichment (6-mer frequency, TF over GST control)	1.08 fold enrichment (6-mer frequency, TF over GST control)	1.86 fold enrichment (6-mer frequency, TF over GST control)	1.07 fold enrichment (6-mer frequency, TF over GST control)	1.09 fold enrichment (6-mer frequency, TF over GST control)	1.1 fold enrichment (6-mer frequency, TF over GST control)	1.18 fold enrichment (6-mer frequency, TF over GST control)	1.38 fold enrichment (6-mer frequency, TF over GST control)	1.04 fold enrichment (6-mer frequency, TF over GST control)
TGACTA	1.14 fold enrichment (6-mer frequency, TF over GST control)	1.08 fold enrichment (6-mer frequency, TF over GST control)	1.08 fold enrichment (6-mer frequency, TF over GST control)	1.03 fold enrichment (6-mer frequency, TF over GST control)	1.09 fold enrichment (6-mer frequency, TF over GST control)	1.11 fold enrichment (6-mer frequency, TF over GST control)	1.14 fold enrichment (6-mer frequency, TF over GST control)	1.17 fold enrichment (6-mer frequency, TF over GST control)	1.14 fold enrichment (6-mer frequency, TF over GST control)	1.01 fold enrichment (6-mer frequency, TF over GST control)	1.04 fold enrichment (6-mer frequency, TF over GST control)	1.04 fold enrichment (6-mer frequency, TF over GST control)	1.09 fold enrichment (6-mer frequency, TF over GST control)	1.06 fold enrichment (6-mer frequency, TF over GST control)	1.17 fold enrichment (6-mer frequency, TF over GST control)	1.08 fold enrichment (6-mer frequency, TF over GST control)	1.17 fold enrichment (6-mer frequency, TF over GST control)	1.15 fold enrichment (6-mer frequency, TF over GST control)
